# In article PMC4552634, “A New Set of Chemical Starting Points with Plasmodium falciparum Transmission-Blocking Potential for Antimalarial Drug Discovery” (PLoS ONE, 2015):
# Hit rate of the full screen: of about 13,000 compounds, about 3,200 (25%) showed an effect of 50% or more. The list shows a part of the results.
# Tested on: P. falciparum stage V gametocytes
# Parameters: BacTiter-Glo ATP luminescence viability of purified stage V gametocytes in 384-well plates, per cent inhibition versus DMSO
# Conditions: 48 h, 5 µM; inhibitor
row,SMILES,% Inhibition
1,O=C(Nc1ccnc(N2CC3CC2CN3Cc2cccc(O)c2)c1)c1ccc(F)cc1 (stereo not drawn) [TCMDC-134956],-60.26%
2,O=C(Nc1cccc(C(F)(F)F)c1)c1cccc(S(=O)(=O)NCC2CCCN2CC2CCCCC2)c1 (stereo not drawn) [TCMDC-133687],-58.72%
3,COC(=O)c1cccc(CNCc2cccc(-c3csc(-c4nc5ccccc5[nH]4)c3)c2)c1 [TCMDC-132943],-44.21%
4,COc1cc(C(=O)N2CCN(C(C)C)CC2)ccc1CN(C)CCCCN1CCN(c2cccc(Cl)c2Cl)CC1 [TCMDC-136506],104.3%
5,CCC1N=C(N)N=C(N)N1OCc1ccc(Cl)c(Cl)c1 (stereo not drawn) [TCMDC-131593],19.76%
6,COc1ccc(CN(C)CCCc2ccc(NC(=O)c3cccc4c(=O)c5cccc(F)c5[nH]c34)cc2)cc1OC [TCMDC-131964],81.66%
7,CCc1ccc(CNCC(CCNc2cc(=O)c3ccccc3[nH]2)NCc2cc(Br)cc(Br)c2)o1 (stereo not drawn) [TCMDC-140346],67.8%
8,CC(C)N(Cc1ccc(-c2ccc(C(F)(F)F)cc2)cc1)C(=O)Cn1c(SCc2cccc(F)c2F)cc(=O)c2cc(CN3CCCCC3)ccc21 [TCMDC-141593],103.1%
9,Cc1cc(N(C)CCCN(C)C)nc(Nc2ccc(Br)cc2)n1 [TCMDC-136888],36.7%
10,Cc1cnc(NCCc2ccc(F)cc2)nc1NCCC(=O)Nc1ccccc1 [TCMDC-134850],59.7%
11,COc1ccc2nc(C)cc(NCc3ccc4ccccc4c3)c2c1.Cl [TCMDC-138977],6.085%
12,Cn1ccnc1S(=O)(=O)CCNCc1ccc(-c2ccc3ncnc(Nc4ccc(OCc5cccc(F)c5)c(Cl)c4)c3c2)o1 [TCMDC-138564],21.76%
13,O=S(=O)(NCCN1CCCC1)c1ccc(-c2ccc(CNCc3ccsc3)cc2)cc1F [TCMDC-132288],40.86%
14,CN(CCN)Cc1cccc(-c2cccc(-c3nc4ccc(C(F)(F)F)cc4[nH]3)c2)c1 [TCMDC-132818],68%
15,Cc1noc(C)c1-c1ccc(C(=C2CCCCCCC2)c2ccc(O)cc2)cc1 [TCMDC-135872],-5.918%
16,Cc1cc(N2CCCN(C)CC2)nc(Nc2ccc(Cl)cc2)n1 [TCMDC-137009],14.59%
17,Cc1cc(CN2C(=O)C(c3ccccc3)(c3ccccc3)N=C2N)c(C(F)(F)F)o1 [TCMDC-132305],6.087%
18,Oc1c(C(Nc2ccccn2)c2ccc(Cl)cc2Cl)ccc2cccnc12 (stereo not drawn) [TCMDC-125559],98.53%
19,O=C(Nc1ccc(-c2cncc(NCCCN3CCCC3)c2)cc1)c1ccccc1 [TCMDC-133799],7.133%
20,CC(C)C[C@H](NC(=O)c1cccc(F)c1)C(=O)N[C@H](/C=N/NC(=O)c1ccccc1)CCc1ccccc1 [TCMDC-135679],8.745%
21,Nc1nc(N)c2c(n1)CCc1cc(Br)ccc1-2 [TCMDC-125525],4.608%
22,COc1cccc(-c2cnc(N)c(-c3nc4ccc(C(F)(F)F)cc4[nH]3)c2)c1 [TCMDC-138790],13.24%
23,Cn1nc(C(F)(F)F)c(-c2ccc(F)cc2)c1NC(=O)Nc1ccc(F)cc1F [TCMDC-123774],47.06%

row,SMILES,% Inhibition
1,COc1ccc2nccc([C@@H](O)CN3CCC(NC(=O)/C=C/c4ccc5cc(C)[nH]c5c4)CC3)c2c1 [TCMDC-141041],-19.17%
2,O=C(/C=C/c1ccc(Cl)c(Cl)c1)NC1CCC(CN2CCC(c3nc4ncccc4[nH]3)CC2)CC1 (stereo not drawn) [TCMDC-140264],5.039%
3,Cc1cccc2nc(-c3ccc(-c4cccc(CN5CCN(CC6CCCN(C)C6)CC5)c4)s3)[nH]c12.O=C(O)C(F)(F)F (stereo not drawn) [TCMDC-133909],55.65%
4,Oc1ccccc1CN1CCCC(COC(c2ccc(F)cc2)c2ccc(F)cc2)C1 (stereo not drawn) [TCMDC-136037],28.2%
5,CN1CCN(c2cc(-c3cccc(C(F)(F)F)c3)nc(-c3ccncc3)n2)CC1 [TCMDC-125413],29.7%
6,O=C(NC1CCN(c2ccnc3ccccc23)C1)c1cccc(C(F)(F)F)c1 (stereo not drawn) [TCMDC-133580],-5.668%
7,CCCCn1c(Sc2ccc(C#N)c([N+](=O)[O-])c2)nnc1-c1cc(OC)cc(OC)c1 [TCMDC-135578],32.96%
8,Cc1ccc(CNC(=O)[C@H](CCCN)Nc2cc(C)nc(NCC3CCCCC3)n2)cc1 [TCMDC-134923],95.63%
9,Cc1cc2c(NC(=O)NC3CCN(CCc4cccc(Cl)c4)CC3)cccc2cn1 [TCMDC-141801],1.957%
10,N#Cc1ccc(N2CCN(Cc3ccc(-c4ccc(-c5nc6ccc(F)cc6[nH]5)s4)cc3)CC2)nc1 [TCMDC-133115],-21.41%
11,CC(NC(=O)c1ccc(O)c(-c2ccc(Cl)c(Cl)c2)c1)C(=O)NCCN1CCCC1 (stereo not drawn) [TCMDC-140827],-9.232%
12,CN1CCN(Cc2ccc(OCc3cccc(COc4ccc(CN5CCN(C)CC5)cc4I)c3)c(I)c2)CC1 [TCMDC-137239],60.02%
13,O=C(C1CCCC1)N1CCOC(CCN2CCC(c3ccccc3)CC2)(c2ccc(Cl)c(Cl)c2)C1 (stereo not drawn) [TCMDC-135327],-12.01%
14,Cc1cccc2nc(-c3cccc(-c4cccc(C(=O)NCCN5CCCC5)c4)c3)[nH]c12 [TCMDC-132323],21.11%
15,N#Cc1cncc(-c2nc3c(N4CCC(Cc5ccccc5)CC4)cccc3n2CCNCc2ccccc2)c1 [TCMDC-133546],51.69%
16,N#Cc1cc([N+](=O)[O-])ccc1-n1nc(C(N)=O)n(Cc2cccc(F)c2)c1=S [TCMDC-134721],80.05%
17,Clc1ccc(-c2ccc(C=NNc3nc(Nc4ccccc4)nc(Nc4ccccc4)n3)o2)cc1Cl [TCMDC-124152],3.438%
18,CCc1c(CCNCCCCCCNCCc2ccc(Br)cc2)ccc(O)c1O [TCMDC-132044],115.9%
19,CCOC(=O)CCCCCNC[C@H](O)c1ccccc1 [TCMDC-131776],-2.137%
20,CC1CN(Cc2ccc(-c3ccc(-c4nc5cc(F)ccc5[nH]4)cc3)cc2)CC(C)O1.O=C(O)C(F)(F)F (stereo not drawn) [TCMDC-133831],-15.75%
21,Cc1ccc(NCC(=O)Nc2ccc(F)c(Cl)c2)cc1S(=O)(=O)N1CCOCC1 [TCMDC-123553],-4.453%
22,c1cc(OCCN2CCCC2)ccc1CNC1CCN(CC2CCCCC2)CC1 [TCMDC-141656],42.11%
23,Cc1cc(NC(=O)c2ccc(-c3ccccc3)cc2)no1 [TCMDC-123478],45.67%

row,SMILES,% Inhibition
1,CC(C)(C)c1ccc(CNC(=O)/C=C/c2ccc(CNC3CCNCC3)cc2)cc1 [TCMDC-140773],88.02%
2,COc1ccc(CN2CCCC(Nc3ccc(F)c(F)c3)C2)c(O)c1 (stereo not drawn) [TCMDC-124607],5.364%
3,COc1ccc(NC(=O)c2cn(-c3ccc(C(C)(C)C)cc3)nc2C)cc1N1CCN(C)CC1 [TCMDC-138689],-23.67%
4,COc1cccc(CNC[C@@H](O)[C@H](Cc2ccccc2)NC(=O)c2cc(N3CCCC3=O)c3[nH]cc(C(C)C)c3c2)c1 [TCMDC-132584],-12.1%
5,Cc1ccc(C(=O)Nc2ccc(OC3CCN(CCC(C)C)C3)c(Cl)c2)cc1 (stereo not drawn) [TCMDC-133983],31.29%
6,CC(C)CNCc1ccc(-c2ccc(CN(CCCN3CCN(C)CC3)C(=O)CCC3CCCC3)cc2)cc1 [TCMDC-140559],105.9%
7,NC1CCN(Cc2ccc(-c3ccc(-c4nc5ccccc5[nH]4)cc3)cc2)C1.O=C(O)C(F)(F)F (stereo not drawn) [TCMDC-133868],102.2%
8,CS(=O)(=O)NCCCNCc1cccc(-c2csc(-c3nc4ccccc4[nH]3)c2)c1 [TCMDC-133089],-10.78%
9,COc1ccc(Nc2nc(NCc3ccco3)c3ccccc3n2)cc1.Cl [TCMDC-124562],32.58%
10,N#Cc1cccc(CNC(=O)c2cccc(Nc3ccnc4ccc(F)cc34)c2)c1 [TCMDC-136309],21.53%
11,CCCCCCCCCN1CC[C@@H](CCCc2ccnc3ccc(O)cc23)[C@@H](CC)C1 [TCMDC-131442],46.81%
12,c1ccc2c(c1)cc(CNCCCN1CCN(CCCNCc3cc4ccccc4c4ccccc34)CC1)c1ccccc12 [TCMDC-137914],113.5%
13,Cc1cccc2[nH]c(-c3ccc(-c4cccc(NC(=O)Cc5cnc[nH]5)c4)cc3)nc12 [TCMDC-136942],73.44%
14,Cc1cc2nc(-c3ccc(/C=C/C(=O)NCc4ccc(Cl)c(Cl)c4)cc3)[nH]c2cc1C [TCMDC-140437],1.168%
15,CN1CCN(c2cc3c(cc2Cl)CCN3C(=O)Cc2ccc(Cl)c(NC(=O)Nc3cccc(C#N)c3)c2)CC1 [TCMDC-139474],3.911%
16,CN(C)CCNc1cc(-c2cccnc2)nc(-c2ccncc2)n1 [TCMDC-125595],-4.49%
17,CCCN(CCCCNC(=O)c1ccc(-c2cccnc2)cc1)C1CCc2c(O)cccc2C1 (stereo not drawn) [TCMDC-139071],-19.52%
18,O=C(/C=C/c1ccc(Cl)c(Cl)c1)NCC[C@@H]1C[C@H]1CCN1CCC(c2c[nH]c3ccccc23)CC1 [TCMDC-139466],86.41%
19,CCN(CC)CCNc1ccnc2ccc3ccccc3c12 [TCMDC-131800],5.083%
20,CC1CN(c2cnn(Cc3ccc(NC(=O)Nc4ccc(F)cc4[N+](=O)[O-])cc3)c(=O)c2Cl)CC(C)N1 (stereo not drawn) [TCMDC-141939],5.517%
21,Cc1cccc2[nH]c(-c3ccc(-c4ccc(CN5CCN(c6ccncc6)CC5)cc4)cc3)nc12 [TCMDC-132919],17.4%
22,CCNc1cc(C(=O)N[C@@H](Cc2ccccc2)[C@H](O)CNCc2cc(OC)cc(OC)c2)cc(N2CCCC2=O)c1 [TCMDC-134572],-8.682%
23,O=C(Nc1cc(C(F)(F)F)ccc1N1CCOCC1)C(Cl)(Cl)Cl [TCMDC-123707],15.78%
